The results in this text go back to PubChem BioAssay (EPA / NIEHS).

Assay [1] deals with Paired box protein Pax-6 (Homo sapiens) (UniProt P26367). Nature of the assay: ATG_Pax6_CIS: Attagene CIS-FACTORIAL HepG2 Assay for human Paired Box 6 (PAX6) (AID 2282956). Particulars: HepG2 CIS-FACTORIAL PAX6 reporter transcription, RNA readout; actives raise or lower the signal. In a few lines:
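Values derive from bidirectional curve fitting of reporter mRNA signal relative to DMSO. HepG2 cells bearing transfected cis-regulated MRTUs were exposed for 24 h; transcripts were read by RT-PCR and capillary electrophoresis.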

Assay [2] is described as follows: ATG_PXRE_CIS: Attagene CIS-FACTORIAL HepG2 Assay for human Pregnane X Receptor Element (PXRE) (AID 2282957). Particulars: HepG2 Attagene CIS-FACTORIAL PXRE reporter, mRNA; actives raise or lower the signal. In short, it runs like this: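 Using HepG2 transfected with multiple reporter transcription units, endogenous factor-driven transcription was scored as reporter mRNA after 24 h exposure.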

Assay [3] in a line: ATG_PPRE_CIS: Attagene CIS-FACTORIAL HepG2 Assay for human Peroxisome Proliferator-activated Response Element (PPRE) (AID 2282958). The note with it: HepG2 PPRE cis-element reporter, Attagene transcription factor profiling; actives raise or lower the signal. In a few lines:
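PPRE activity in HepG2: transient cis-reporter transfection, 24 h compound incubation, reporter mRNA by RT-PCR and CE fluorescence; gain/loss fitted against DMSO.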

Assay [4] can be described thus: ATG_Sox_CIS: Attagene CIS-FACTORIAL HepG2 Assay for human SRY-box transcription factor (SOX) (AID 2282960). The note with it: HepG2 Attagene cis-factorial SOX reporter, mRNA; actives raise or lower the signal. In short, it runs like this:
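HepG2, cis reporter units, 24 h exposure. Reporter mRNA: RT-PCR → FAM labelling → HpaI → CE fluorescence. Bidirectional fit vs DMSO.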

The target of assay [5] is Transcription factor Sp1 (Homo sapiens) (UniProt P08047). Kind of assay: ATG_Sp1_CIS: Attagene CIS-FACTORIAL HepG2 Assay for human Specificity Protein 1 (Sp1) (AID 2282961). Particulars: HepG2 Sp1 cis-reporter transcription, actives raise or lower the signal. In short, it runs like this:
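Liver-derived HepG2 cells, cis-element reporter library, 24 h treatment; RNA isolated, cDNA amplified with reporter-specific primers, FAM-labeled fragments sized on capillary analyzer. DMSO baseline, bidirectional curve fit.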

Assay [6] in a line: ATG_SREBP_CIS: Attagene CIS-FACTORIAL HepG2 Assay for human Sterol Regulatory Element Binding (SREBP) (AID 2282962). The note with it: HepG2 Attagene cis-factorial SREBP reporter, mRNA; actives raise or lower the signal. In short, it runs like this: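 Values derive from bidirectional curve fitting with DMSO as baseline. The underlying measurement is reporter mRNA from cis-element-regulated units in transiently transfected HepG2, quantified by RT-PCR and capillary electrophoresis after 24 h exposure.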

The target of assay [7] is Signal transducer and activator of transcription 3 (Homo sapiens) (UniProt P40763). Nature of the assay: ATG_STAT3_CIS: Attagene CIS-FACTORIAL HepG2 Assay for human Signal Transducer and Activator of Transcription 3 (STAT3) (AID 2282963). Particulars: HepG2, Attagene cis-factorial STAT3 reporter transcription; actives raise or lower the signal. In a few lines: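 Cis-factorial format: endogenous transcription factors in HepG2 drive transfected reporter units. After 24 h treatment, reporter RNA was reverse-transcribed, amplified, FAM-labelled and HpaI-digested before CE analysis; activity scored in both directions against DMSO.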

Assay [8] in a line: ATG_TA_CIS: Attagene CIS-FACTORIAL HepG2 Assay for human TA Basal Promoter (AID 2282964). Particulars: HepG2 Attagene CIS-factorial TA basal promoter reporter; actives raise or lower the signal. In a few lines: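 Background internal-marker endpoint from a 52-component HepG2 cis-reporter panel. Cells treated 24 h; reporter transcripts quantified via RT-PCR and CE fluorescence against DMSO baseline.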

A short description of assay [9]: ATG_TCF_b_cat_CIS: Attagene CIS-FACTORIAL HepG2 Assay for human T-Cell-Factor with beta-catenin (TCF/b-cat) (AID 2282965). Particulars: HepG2 TCF/beta-catenin cis-reporter transcription, actives raise or lower the signal. In short, it runs like this:
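Endogenous transcription factor activity is captured through cis-promoter reporter constructs transiently introduced into human HepG2 liver cells. Induced reporter mRNA is measured after 24 h and fitted bidirectionally relative to DMSO.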

Assay [10] in a line: ATG_TAL_CIS: Attagene CIS-FACTORIAL HepG2 Assay for human TAL Basal Promoter (AID 2282966).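 Also: background control endpoint measuring basal TAL promoter reporter mRNA not a specific factor.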 Particulars: HepG2 Attagene cis-factorial TAL promoter reporter; actives raise or lower the signal. In short, it runs like this: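 After 24 hours of chemical exposure, transfected HepG2 cells yielded RNA that was converted to 6-FAM-labelled, HpaI-digested reporter fragments for capillary electrophoresis. Values derive from bidirectional fitting against DMSO controls.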

Assay [11] in a line: ATG_TGFb_CIS: Attagene CIS-FACTORIAL HepG2 Assay for human Transforming Growth Factor (TGF) (AID 2282967). The note with it: HepG2 Attagene CIS TGFb reporter, mRNA transcription; actives raise or lower the signal. In a few lines:
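Liver HepG2 line, cis-factorial reporter panel, 24 h dosing. Quantitation: RT-PCR products labeled with 6-FAM, cut with HpaI, resolved by capillary electrophoresis; DMSO-referenced bidirectional analysis.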

Assay [12] in a line: ATG_VDRE_CIS: Attagene CIS-FACTORIAL HepG2 Assay for human Vitamin D Receptor Element (VDRE) (AID 2282968). Particulars: HepG2 VDRE cis-reporter transcription, actives raise or lower the signal. In short, it runs like this:
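Measures endogenous factor activity through cis-element-driven reporter transcripts in transiently transfected HepG2. Cells are treated 24 h; reporter mRNA is quantified by RT-PCR and capillary electrophoresis; fitting is bidirectional.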

Assay [13] deals with Estrogen receptor (Homo sapiens) (UniProt P03372). Kind of assay: ATG_ERa_TRANS: Attagene TRANS-FACTORIAL HepG2 Assay for human Estrogen Receptor alpha (ERa) (AID 2282970; active = hit-call score of the fitted dose curve at least 0.9, where 1 is the maximum). The note with it: HepG2 Attagene TRANS ERa GAL4 reporter, mRNA. In short, it runs like this:
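Liver-derived HepG2 cells expressing chimeric nuclear receptor-Gal4 proteins from transient transfection were exposed for 24 hours. Gain of reporter mRNA signal versus DMSO, read by capillary electrophoresis of FAM-labelled PCR products, was recorded.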

For assay [14], the target named is X-box-binding protein 1 (Homo sapiens) (UniProt P17861). Kind of assay: ATG_Xbp1_CIS: Attagene CIS-FACTORIAL HepG2 Assay for human X-box Binding Protein 1 (XBP1) (AID 2282972). The note with it: HepG2 XBP1 cis-element reporter, Attagene multiplex; actives raise or lower the signal. In a few lines: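 Human hepatoma HepG2, cis-element reporter system, 24 h treatment; mRNA quantified by RT-PCR/CE fluorescence; fit relative to DMSO.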

Assay [15] can be described thus: ATG_RORE_CIS: Attagene CIS-FACTORIAL HepG2 Assay for human RAR-related Orphan Receptor Element (RORE) (AID 2282959). The note with it: HepG2 Attagene cis-factorial RORE reporter, mRNA; actives raise or lower the signal. In short, it runs like this:
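A 24-hour exposure of transfected HepG2 hepatoma cells precedes RNA isolation and reporter RT-PCR. Labeled products are digested with HpaI and resolved by capillary electrophoresis, with gain or loss of signal scored relative to DMSO.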

In assay [16] the target is Nuclear receptor subfamily 1 group I member 3 (Homo sapiens) (UniProt Q14994). Kind of assay: ATG_CAR_TRANS: Attagene TRANS-FACTORIAL HepG2 Assay for human Constitutive Androstane Receptor (CAR) (AID 2282969; active = hit-call score of the fitted dose curve at least 0.9, where 1 is the maximum;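 also: activators raise reporter mRNA above DMSO so AC50 marks induction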). The note with it: HepG2 Attagene TRANS-FACTORIAL CAR reporter. In short, it runs like this: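 Signal is reporter mRNA induction relative to DMSO, measured 24 h after dosing by RT-PCR with fluorescent primer extension and capillary electrophoresis. Human HepG2 liver cells carried transiently transfected chimeric NR-Gal4/GAL4-UAS reporter constructs.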

Assay [17] concerns the target Steroid hormone receptor ERR1 (Homo sapiens) (UniProt P11474). Kind of assay: ATG_ERRa_TRANS: Attagene TRANS-FACTORIAL HepG2 Assay for human Estrogen-Related Receptor alpha (ERRa) (AID 2282971; active = hit-call score of the fitted dose curve at least 0.9, where 1 is the maximum). Particulars: HepG2 Attagene TRANS reporter, ERRa transactivation. In short, it runs like this:
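Reporter transcript induction was quantified by RT-PCR and capillary electrophoresis of FAM-labelled, HpaI-cut products after 24 h treatment of HepG2 cells carrying transiently transfected GAL4-UAS reporter units and an exogenous ERRa-Gal4 fusion; activity scored as increase over DMSO.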

Assay [18] can be described thus: ATG_M_19_TRANS: Attagene TRANS-FACTORIAL HepG2 Assay for M19 Transcription Factor (Internal Marker) (AID 2282974; active = hit-call score of the fitted dose curve at least 0.9, where 1 is the maximum). The note with it: HepG2 Attagene TRANS-FACTORIAL M19 internal marker reporter. In short, it runs like this:
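Transfected HepG2 (GAL4-UAS MRTUs), 24 h compound, TriZol RNA, DNase-treated RT, reporter PCR, FAM label, HpaI digest, CE fluorescence; gain vs DMSO.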

The nature of assay [19]: ATG_GAL4_TRANS: Attagene TRANS-FACTORIAL HepG2 Assay for GAL4 (Internal Marker) (AID 2282976; active = hit-call score of the fitted dose curve at least 0.9, where 1 is the maximum). The note with it: HepG2 Attagene TRANS GAL4 internal marker reporter. In short, it runs like this:
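First, HepG2 cells were transfected with reporter units under GAL4-UAS control. Next, they were treated with chemical for 24 h. Finally, RNA was reverse-transcribed, PCR-amplified, FAM-labelled and resolved by capillary electrophoresis, with induction scored against DMSO.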

Records with an inconclusive call do not appear. Activity calls are given as the source filed them. The calls were made as follows, unless noted: active = hit-call score of the fitted dose curve at least 0.9, where 1 is the maximum; inactive = score below 0.9.

Sequence of Estrogen receptor (Homo sapiens) (P03372 whole entry, looked up, the tested form may be a part): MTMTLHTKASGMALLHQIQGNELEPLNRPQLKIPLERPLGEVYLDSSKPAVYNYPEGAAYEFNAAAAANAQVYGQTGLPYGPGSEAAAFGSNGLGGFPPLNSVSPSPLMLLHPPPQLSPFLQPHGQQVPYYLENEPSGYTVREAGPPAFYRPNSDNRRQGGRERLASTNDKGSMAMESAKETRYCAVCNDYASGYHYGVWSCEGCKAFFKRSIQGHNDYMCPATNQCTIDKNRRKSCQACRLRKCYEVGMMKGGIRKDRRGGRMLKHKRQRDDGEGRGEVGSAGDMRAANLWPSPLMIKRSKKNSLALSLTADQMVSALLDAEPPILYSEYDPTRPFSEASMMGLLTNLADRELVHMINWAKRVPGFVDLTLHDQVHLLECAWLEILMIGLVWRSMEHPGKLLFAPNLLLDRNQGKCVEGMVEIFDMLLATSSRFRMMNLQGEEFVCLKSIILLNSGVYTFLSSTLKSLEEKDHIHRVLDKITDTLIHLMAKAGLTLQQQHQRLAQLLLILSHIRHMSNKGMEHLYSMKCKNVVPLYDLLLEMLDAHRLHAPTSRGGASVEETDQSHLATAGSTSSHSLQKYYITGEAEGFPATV
Sequence of X-box-binding protein 1 (Homo sapiens) (P17861 whole entry, looked up): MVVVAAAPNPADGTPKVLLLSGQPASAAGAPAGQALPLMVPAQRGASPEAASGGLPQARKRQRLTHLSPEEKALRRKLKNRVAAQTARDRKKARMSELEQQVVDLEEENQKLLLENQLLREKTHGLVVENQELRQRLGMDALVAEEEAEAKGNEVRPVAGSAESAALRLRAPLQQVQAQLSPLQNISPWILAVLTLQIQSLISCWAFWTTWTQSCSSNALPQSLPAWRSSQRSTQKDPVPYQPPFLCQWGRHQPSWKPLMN
Sequence of Transcription factor Sp1 (Homo sapiens) (P08047 whole entry, looked up, the tested form may be a part): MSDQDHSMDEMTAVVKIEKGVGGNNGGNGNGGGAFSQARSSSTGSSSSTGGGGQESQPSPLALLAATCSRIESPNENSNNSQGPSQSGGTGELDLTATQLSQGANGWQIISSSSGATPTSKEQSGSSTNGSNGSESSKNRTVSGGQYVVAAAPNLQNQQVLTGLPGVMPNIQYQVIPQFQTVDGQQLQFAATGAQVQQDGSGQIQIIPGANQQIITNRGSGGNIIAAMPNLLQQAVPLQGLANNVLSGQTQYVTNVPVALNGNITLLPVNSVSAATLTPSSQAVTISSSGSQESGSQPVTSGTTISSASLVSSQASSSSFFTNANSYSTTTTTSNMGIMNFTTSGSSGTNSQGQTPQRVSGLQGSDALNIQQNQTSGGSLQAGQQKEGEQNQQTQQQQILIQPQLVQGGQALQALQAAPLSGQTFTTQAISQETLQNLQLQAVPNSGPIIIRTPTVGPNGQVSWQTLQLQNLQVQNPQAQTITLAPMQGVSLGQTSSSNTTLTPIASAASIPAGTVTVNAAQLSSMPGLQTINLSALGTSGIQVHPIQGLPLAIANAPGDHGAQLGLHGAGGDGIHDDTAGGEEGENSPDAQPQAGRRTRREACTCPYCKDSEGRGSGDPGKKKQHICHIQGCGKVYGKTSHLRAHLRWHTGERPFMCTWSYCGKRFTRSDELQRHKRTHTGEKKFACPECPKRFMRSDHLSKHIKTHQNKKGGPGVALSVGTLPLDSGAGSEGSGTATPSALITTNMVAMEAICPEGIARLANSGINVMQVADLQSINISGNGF
Sequence of Signal transducer and activator of transcription 3 (Homo sapiens) (P40763 whole entry, looked up): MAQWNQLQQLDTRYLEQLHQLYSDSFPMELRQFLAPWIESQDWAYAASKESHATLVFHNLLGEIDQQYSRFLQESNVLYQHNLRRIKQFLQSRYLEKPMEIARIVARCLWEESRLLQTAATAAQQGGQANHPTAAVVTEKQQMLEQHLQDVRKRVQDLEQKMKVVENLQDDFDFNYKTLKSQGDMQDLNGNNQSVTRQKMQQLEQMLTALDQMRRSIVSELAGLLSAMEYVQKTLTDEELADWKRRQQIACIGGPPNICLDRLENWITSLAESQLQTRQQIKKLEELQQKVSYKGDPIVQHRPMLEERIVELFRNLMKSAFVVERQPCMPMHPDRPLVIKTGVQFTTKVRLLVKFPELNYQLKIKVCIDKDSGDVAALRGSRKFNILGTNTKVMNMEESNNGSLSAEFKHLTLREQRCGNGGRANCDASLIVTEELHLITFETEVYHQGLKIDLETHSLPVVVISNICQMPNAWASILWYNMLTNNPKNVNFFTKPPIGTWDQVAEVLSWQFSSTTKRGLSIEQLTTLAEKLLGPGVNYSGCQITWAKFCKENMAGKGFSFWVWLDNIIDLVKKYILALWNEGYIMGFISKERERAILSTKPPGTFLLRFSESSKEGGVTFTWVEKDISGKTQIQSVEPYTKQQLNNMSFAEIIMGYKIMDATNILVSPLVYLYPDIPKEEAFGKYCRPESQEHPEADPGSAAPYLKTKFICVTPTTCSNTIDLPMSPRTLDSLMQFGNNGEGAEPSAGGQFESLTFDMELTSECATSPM
Sequence of Paired box protein Pax-6 (Homo sapiens) (P26367 whole entry, looked up): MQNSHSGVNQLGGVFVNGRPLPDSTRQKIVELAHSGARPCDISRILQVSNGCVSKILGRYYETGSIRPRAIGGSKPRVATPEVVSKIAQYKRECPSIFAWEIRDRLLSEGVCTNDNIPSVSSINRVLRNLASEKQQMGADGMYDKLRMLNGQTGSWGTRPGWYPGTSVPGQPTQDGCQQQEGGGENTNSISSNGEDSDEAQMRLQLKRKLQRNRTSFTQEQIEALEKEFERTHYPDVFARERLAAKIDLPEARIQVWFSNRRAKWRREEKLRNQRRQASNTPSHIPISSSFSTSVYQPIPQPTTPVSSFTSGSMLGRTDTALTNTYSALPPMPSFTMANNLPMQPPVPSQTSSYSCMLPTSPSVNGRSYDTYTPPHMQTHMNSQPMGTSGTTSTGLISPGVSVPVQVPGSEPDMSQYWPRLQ
Sequence of Steroid hormone receptor ERR1 (Homo sapiens) (P11474 whole entry, looked up, the tested form may be a part): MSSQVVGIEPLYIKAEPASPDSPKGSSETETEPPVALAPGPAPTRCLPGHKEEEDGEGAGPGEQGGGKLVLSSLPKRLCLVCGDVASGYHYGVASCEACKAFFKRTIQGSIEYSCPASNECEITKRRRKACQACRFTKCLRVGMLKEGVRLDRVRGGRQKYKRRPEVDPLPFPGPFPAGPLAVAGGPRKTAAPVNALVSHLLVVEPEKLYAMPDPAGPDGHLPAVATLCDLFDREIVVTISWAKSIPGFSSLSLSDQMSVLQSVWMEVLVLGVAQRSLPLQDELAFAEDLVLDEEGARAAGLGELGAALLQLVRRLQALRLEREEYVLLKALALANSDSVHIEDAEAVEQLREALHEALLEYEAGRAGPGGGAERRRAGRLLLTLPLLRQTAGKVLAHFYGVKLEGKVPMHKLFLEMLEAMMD
Sequence of Nuclear receptor subfamily 1 group I member 3 (Homo sapiens) (Q14994 whole entry, looked up, the tested form may be a part): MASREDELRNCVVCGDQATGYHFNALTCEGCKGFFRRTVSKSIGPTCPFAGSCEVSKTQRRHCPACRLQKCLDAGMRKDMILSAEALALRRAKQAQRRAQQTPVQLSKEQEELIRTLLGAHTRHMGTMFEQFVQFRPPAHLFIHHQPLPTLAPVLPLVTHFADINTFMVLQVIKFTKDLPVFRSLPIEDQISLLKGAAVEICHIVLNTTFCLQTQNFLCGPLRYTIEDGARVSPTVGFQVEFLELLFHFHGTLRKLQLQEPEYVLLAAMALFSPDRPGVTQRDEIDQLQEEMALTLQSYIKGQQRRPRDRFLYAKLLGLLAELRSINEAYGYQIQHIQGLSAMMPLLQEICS

For `COc1ccc(-c2coc3cc(O)ccc3c2=O)cc1`, the compound was classed as inactive in assay [1], in assay [3], in assay [4], in assay [5], in assay [6] and in assay [7]. Besides, the outcome in assay [8], in assay [9], in assay [10], in assay [11], in [12] and in assay [14] was inactive. In addition, the AC50 (in general, the concentration giving half of the maximal activity seen) was 11.3 µM (active) in [2] and 1.21 µM (active) in [13].

In the case of `CC=CC(=O)N(CC)c1ccccc1C`, the compound was classed as inactive in assay [1], in assay [15], in assay [4], in assay [5], in assay [6] and in assay [7]. The call in [8], in assay [9], in assay [10], in assay [11], in [16] and in assay [13] was inactive. The result in [17], in [14] and in [18] was inactive. Further, the results for the AC50 in [2] and in assay [12] were 11.1 µM (active) and 15.5 µM (active), respectively.

As to `CC1(C)O[C@@H]2C[C@H]3[C@@H]4C[C@H](F)C5=CC(=O)C=C[C@]5(C)[C@@]4(F)[C@@H](O)C[C@]3(C)[C@]2(C(=O)CO)O1`, the call in assay [1], in [3], in assay [4], in assay [5], in [7] and in assay [8] was inactive. Also, the outcome in assay [9], in [10], in assay [11], in assay [12] and in assay [14] was inactive. Further, the AC50 in assay [2] was 6.12 µM (active); in [13], 9.67 µM (active).

As for `c1ccc2c(c1)ccc1cc3c(ccc4ccccc43)cc12`, the outcome in assay [1], in assay [2], in assay [15], in [4], in assay [5] and in assay [6] was inactive. Further, the outcome in [7], in [8], in assay [9], in assay [10], in [11] and in [13] was inactive. The outcome in assay [14], in assay [18] and in assay [19] was inactive.

Take `O=C(Nc1ccccc1SSc1ccccc1NC(=O)c1ccccc1)c1ccccc1`: the result in assay [1], in assay [4], in assay [5], in [6], in [7] and in assay [8] was inactive. The call in assay [9], in [10], in assay [11], in assay [16], in [13] and in assay [17] was inactive. Also, the outcome in assay [14] and in assay [18] was inactive. In addition, the AC50 in assay [2] is 4.44 µM (active); in [15] it was 2.56 µM (active).
